In PubChem BioAssay (NCI) one finds growth data, which are given here for seven compounds.

Among the test systems are HCT-15 colon; HT29 colon; SNB-75 CNS; SNB-19 CNS; U251 CNS; PC-3 prostate; SK-MEL-5 melanoma; UACC-62 melanoma; LOX IMVI melanoma; SK-MEL-28 melanoma; SK-MEL-2 melanoma; EKVX NSCLC; SN12C renal; UO-31 renal; TK-10 renal; ACHN renal; CAKI-1 renal; A498 renal; CCRF-CEM leukemia; MOLT-4 leukemia.
Holding throughout (experiment): NCI-60 one-dose screen, 48 h (100 = growth as untreated, 0 = no growth, -100 = all killed)
What all share (details): 10 µM unless noted

“And” between values parts separate entries of the source, which are not always exact repeats. Equal entries are not always repeated. About 83,000 compounds went through this panel and 20% of them were active in at least one assay; those are over-represented in the sample as a whole.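 In brief: 96-well plates, 48 h treatment, single concentration, percent growth endpoint.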 The source made the active and inactive calls. How the source made its calls: active means growth percent below 10; inactive means the rest.

For the compound `CCC(O)c1ccccc1` (stereo not given), the growth in the test with HCT-15 colon is 113% (inactive) and 105% (inactive); in the test with HT29 colon, 104% (inactive) and 105% (inactive); in the test with SNB-75 CNS it was 88% (inactive) and 97.5% (inactive); with SNB-19 CNS, 110% (inactive) and 103% (inactive); in the test on U251 CNS, 102% (inactive); with PC-3 prostate, 116% (inactive) and 102% (inactive). For the same compound, the growth was 107% (inactive) and 95.3% (inactive) with SK-MEL-5 melanoma; 111% (inactive) and 97.7% (inactive) with UACC-62 melanoma; 104% (inactive) and 108% (inactive) in the test with LOX IMVI melanoma; 75.7% (inactive) and 98.6% (inactive) in the test with SK-MEL-28 melanoma; 104% (inactive) in the test with SK-MEL-2 melanoma; 94.1% (inactive) and 110% (inactive) with EKVX NSCLC. The growth in the test with SN12C renal is 98.1% (inactive) and 96.2% (inactive); in the test with UO-31 renal, 98.8% (inactive) and 91.3% (inactive); with TK-10 renal it was 113% (inactive) and 111% (inactive); with ACHN renal, 107% (inactive) and 111% (inactive); in the test on CAKI-1 renal it was -23.1% (active) and 97% (inactive); with A498 renal, 88.5% (inactive) and 92.8% (inactive). For the same compound, the growth with CCRF-CEM leukemia was 103% (inactive) and 92% (inactive); with MOLT-4 leukemia, 98.1% (inactive) and 78.8% (inactive).

As to `CCN(CC)CCOc1ccc(/C=N/Nc2nc3c([nH]2)c(=O)n(C)c(=O)n3C)cc1`, the growth with HCT-15 colon is 97.2% (inactive) and 103% (inactive); with HT29 colon, 99.9% (inactive) and 91.4% (inactive); with SNB-75 CNS it was 88.4% (inactive) and 90.3% (inactive); in the test with SNB-19 CNS, 98.5% (inactive) and 102% (inactive); in the test on U251 CNS it was 98.6% (inactive) and 113% (inactive); with PC-3 prostate it was 99.4% (inactive) and 88.5% (inactive). Besides, the growth with SK-MEL-5 melanoma was 102% (inactive) and 107% (inactive); in the test with UACC-62 melanoma it was 94.2% (inactive) and 99.8% (inactive); with LOX IMVI melanoma, 104% (inactive) and 92.3% (inactive); in the test on SK-MEL-28 melanoma, 115% (inactive) and 112% (inactive); with SK-MEL-2 melanoma it was 102% (inactive) and 107% (inactive); in the test on EKVX NSCLC, 99.1% (inactive) and 95.8% (inactive). In addition, the growth in the test on SN12C renal was 98.9% (inactive) and 96.5% (inactive); with UO-31 renal, 80.8% (inactive) and 79.6% (inactive); with TK-10 renal it was 94.2% (inactive) and 101% (inactive); in the test with ACHN renal, 102% (inactive) and 94.6% (inactive); in the test with CAKI-1 renal it was 118% (inactive) and 85.6% (inactive); in the test on A498 renal it was 88.5% (inactive) and 88.9% (inactive). The growth in the test on CCRF-CEM leukemia is 83.5% (inactive) and 103% (inactive); in the test on MOLT-4 leukemia, 88.4% (inactive) and 102% (inactive).

As to `O=c1c2ccccc2nc2n1Cc1nc3ccccc3c(=O)n1C2`, the growth in the test on HCT-15 colon is 90.9% (inactive) and 108% (inactive); with HT29 colon, 111% (inactive) and 103% (inactive); in the test with SNB-75 CNS it was 86.6% (inactive) and 105% (inactive); with SNB-19 CNS, 102% (inactive) and 91.9% (inactive); in the test on U251 CNS, 105% (inactive) and 108% (inactive); with PC-3 prostate, 98.6% (inactive) and 107% (inactive). Further, the growth in the test with SK-MEL-5 melanoma was 95.3% (inactive) and 107% (inactive); with UACC-62 melanoma it was 95.6% (inactive) and 98.9% (inactive); in the test with LOX IMVI melanoma, 96.1% (inactive) and 97.6% (inactive); in the test on SK-MEL-28 melanoma it was 97.8% (inactive) and 101% (inactive); with SK-MEL-2 melanoma, 103% (inactive) and 119% (inactive); in the test with EKVX NSCLC, 90.9% (inactive) and 104% (inactive). The growth is 96.9% (inactive) and 102% (inactive) in the test with SN12C renal; 81.2% (inactive) and 92.6% (inactive) with UO-31 renal; 107% (inactive) and 102% (inactive) with TK-10 renal; 95.6% (inactive) and 102% (inactive) in the test with ACHN renal; 93.5% (inactive) in the test on CAKI-1 renal; 93.9% (inactive) and 103% (inactive) in the test with A498 renal. Also, the growth is 96.2% (inactive) and 112% (inactive) in the test with CCRF-CEM leukemia; 99.4% (inactive) and 30.7% (inactive) with MOLT-4 leukemia.

In the case of `O=CC(O)C(O)C(O)CO` (stereo not given), the growth in the test on HCT-15 colon was 100% (inactive); with HT29 colon, 113% (inactive) and 102% (inactive); in the test with SNB-75 CNS it was 104% (inactive) and 97.8% (inactive); in the test with SNB-19 CNS, 103% (inactive) and 113% (inactive); in the test with U251 CNS, 102% (inactive) and 105% (inactive); in the test with PC-3 prostate, 41.2% (inactive) and 98.4% (inactive). In addition, the growth was 87.1% (inactive) and 103% (inactive) in the test on SK-MEL-5 melanoma; 96.6% (inactive) and 117% (inactive) in the test on UACC-62 melanoma; 99.5% (inactive) and 100% (inactive) with LOX IMVI melanoma; 104% (inactive) and 109% (inactive) in the test on SK-MEL-28 melanoma; -27.3% (active) with SK-MEL-2 melanoma; 114% (inactive) with EKVX NSCLC. Further, the growth in the test with SN12C renal was 95.5% (inactive) and 109% (inactive); in the test on UO-31 renal, 90.7% (inactive) and 78.5% (inactive); with TK-10 renal it was 125% (inactive) and 107% (inactive); in the test on ACHN renal, 98.7% (inactive) and 98.1% (inactive); in the test with CAKI-1 renal, 106% (inactive) and 117% (inactive); in the test on A498 renal it was 94.8% (inactive) and 109% (inactive). For the same compound, the growth in the test with CCRF-CEM leukemia was 79.8% (inactive) and 98% (inactive); in the test with MOLT-4 leukemia, 122% (inactive) and 87.4% (inactive).

In the case of `COc1ccc(-c2cn[nH]c2-c2cc(OC)c(OC)c(OC)c2)cc1N`, the growth in the test with HCT-15 colon was 8.28% (active) and 13.1% (inactive); in the test with HT29 colon, 1.51% (active) and 10.1% (inactive); in the test with SNB-75 CNS, 57.5% (inactive) and 20.3% (inactive); in the test on SNB-19 CNS, 34.4% (inactive) and 34.1% (inactive); with U251 CNS, 9.51% (active) and 19.3% (inactive); in the test with PC-3 prostate it was 19.1% (inactive) and 27.2% (inactive). In addition, the growth was -40.3% (active) and -49.2% (active) in the test on SK-MEL-5 melanoma; 46.1% (inactive) and 32.6% (inactive) in the test on UACC-62 melanoma; 35.2% (inactive) and 28.5% (inactive) in the test on LOX IMVI melanoma; 49.7% (inactive) and 62.5% (inactive) with SK-MEL-28 melanoma; 47.8% (inactive) and 62.1% (inactive) in the test on SK-MEL-2 melanoma; 47.5% (inactive) and 44% (inactive) in the test with EKVX NSCLC. The growth in the test with SN12C renal is 36.3% (inactive) and 28.5% (inactive); with UO-31 renal, 50.1% (inactive) and 34.7% (inactive); in the test on TK-10 renal it was 76.4% (inactive) and 91.4% (inactive); in the test on ACHN renal, 30.7% (inactive) and 29.4% (inactive); with CAKI-1 renal, 25.1% (inactive) and 22.9% (inactive); in the test on A498 renal, -1.49% (active). Besides, the growth with CCRF-CEM leukemia is 22.1% (inactive) and 21.2% (inactive); with MOLT-4 leukemia, 16.3% (inactive) and 23.4% (inactive).

Consider `Cc1ccc(NCSc2ccc(Cl)cc2)cc1`, for which the growth with HCT-15 colon is 77.1% (inactive) and 90.7% (inactive); with HT29 colon, 79.4% (inactive) and 75.7% (inactive); with SNB-75 CNS, 86% (inactive) and 91.7% (inactive); in the test with SNB-19 CNS, 89.3% (inactive) and 90% (inactive); in the test with U251 CNS, 71.4% (inactive) and 79.1% (inactive); in the test with PC-3 prostate it was 66.8% (inactive) and 62.3% (inactive). In addition, the growth in the test with SK-MEL-5 melanoma was 86.5% (inactive) and 102% (inactive); in the test on UACC-62 melanoma, 82.3% (inactive) and 85% (inactive); with LOX IMVI melanoma, 88.6% (inactive) and 95.2% (inactive); in the test on SK-MEL-28 melanoma it was 86.9% (inactive) and 94.3% (inactive); with SK-MEL-2 melanoma it was 108% (inactive) and 93.6% (inactive); with EKVX NSCLC it was 92.7% (inactive) and 77.3% (inactive). Further, the growth in the test with SN12C renal was 46.2% (inactive) and 42.7% (inactive); in the test on UO-31 renal, 27% (inactive) and 14.7% (inactive); with TK-10 renal, 90.8% (inactive) and 78.2% (inactive); in the test on ACHN renal, 88.4% (inactive) and 99.6% (inactive); in the test on CAKI-1 renal it was 59.5% (inactive); in the test with A498 renal it was 62.5% (inactive) and 66.3% (inactive). Further, the growth is 17.8% (inactive) in the test on CCRF-CEM leukemia; 25.1% (inactive) and 47.8% (inactive) with MOLT-4 leukemia.

`Nc1cc2c(cc1N)-c1ccccc1C2`: the growth is 85.9% (inactive) and 94.3% (inactive) in the test on HCT-15 colon; 96.6% (inactive) and 105% (inactive) in the test with HT29 colon; 71.4% (inactive) and 91.6% (inactive) in the test on SNB-75 CNS; 97.7% (inactive) and 115% (inactive) in the test with SNB-19 CNS; 89.9% (inactive) and 89.5% (inactive) in the test on U251 CNS; 85% (inactive) and 105% (inactive) in the test with PC-3 prostate. For the same compound, the growth in the test on SK-MEL-5 melanoma is 95.7% (inactive) and 97.1% (inactive); in the test on UACC-62 melanoma, 85.3% (inactive) and 109% (inactive); in the test on LOX IMVI melanoma it was 97.5% (inactive) and 93.3% (inactive); with SK-MEL-28 melanoma, 115% (inactive) and 116% (inactive); in the test on SK-MEL-2 melanoma, 86.3% (inactive) and 111% (inactive); with EKVX NSCLC it was 67.1% (inactive) and 68% (inactive). Further, the growth in the test with SN12C renal was 75.7% (inactive) and 101% (inactive); in the test with UO-31 renal, 58.8% (inactive) and 73.1% (inactive); in the test on TK-10 renal it was 108% (inactive); in the test on ACHN renal it was 82.6% (inactive) and 88.3% (inactive); in the test with CAKI-1 renal, 56.8% (inactive) and 79.8% (inactive); in the test on A498 renal, 88.2% (inactive) and 103% (inactive). The growth is 18.9% (inactive) and 30.8% (inactive) in the test on CCRF-CEM leukemia; 57.3% (inactive) and 79.8% (inactive) in the test with MOLT-4 leukemia.
